According to the OligoGym collection:

target: CDH19; test: pooled miR-30 sensor sort-seq; sequence = guide strand; details: shRNA
Further: reference of the scale not given here.

Row | Sequence | sensor-assay potency score (higher = more potent)
1 | TTGATATTGAACACTTTGCTCC | -0.145
2 | TACTTGTAGTGATTGTACCATT | -0.931
3 | TTAATTAATACACTTGTTGTTC | -0.144

target: CDH20; test: as above; details: shRNA

Row | Sequence | sensor-assay potency score (higher = more potent)
4 | TTGGATAATCACTTCGTAGTAT | 0.305
5 | TTGATTGTGACAGGAACACTTC | -0.452
6 | TAGTATTCTTTGGCTTCTCTGT | -0.859
7 | TTCTTTGGCTTCTCTGTCCATG | -0.339
8 | TATCATTGACATCTGAGAGGGT | 0.944
9 | TGTAGTAGAAATGCTGACCATT | -0.339
10 | TTCATCTCTGCATTGATGCCTT | -0.00989
11 | TTGAGTTGTTGGTCACATCTGG | 0.759
12 | TAGTATATTTCATCTCTGCATT | -0.967
13 | TATCTGAATGAAGCTTGCCGAC | -1.28
14 | TGATGATGAACTCTGACTCGGG | -0.216
15 | TTTCTTGCTTTCAAAACTCAGG | -0.799

target: CDH24; test: as above; details: shRNA

Row | Sequence | sensor-assay potency score (higher = more potent)
16 | TCATCAATCACAAATACGGTGC | -0.0927
17 | TGGATTGTCGTTGATGTCTTGC | -0.503
18 | TTCGAGTCCGCAGCAGAGCAGG | -1.36
19 | TCGTTGACATCGCTGAGCGTGA | -0.691
20 | TTCTATGGGAACCAAGTAGGGG | -0.879
21 | TAGAGAAGCAACGCTCCGGATC | -0.845
22 | TAGGCTGGGTCAATGAGCGTGT | -0.193
23 | TTCATCTCTGTCCAGGGCCCGG | -1.68
24 | TGCAAGTCTGTGCTGATGCTGA | -0.691
25 | ATCCAGAACAGTGTACACCAGC | -0.986
26 | TTCCTCAATGACAAAGAACTGG | -0.774
27 | TTGTCCTGGACAGTAAAGTTGG | -0.744

target: CDH2; test: as above; details: shRNA

Row | Sequence | sensor-assay potency score (higher = more potent)
28 | TATCTCTTACATCATCTTCTGG | -0.0628
29 | TTTTTATCTCTATCAGACCTGA | -0.29
30 | TTCAACTTCTGCTGACTCCTTC | 0.711
31 | TTGATGACAATGTCAATGGGGT | 0.314
32 | TATTTCTTCAACTTCTGCTGAC | 0.204
33 | TTCATAGTCAAACACTAACAGG | -1.55
34 | TAGTCAAACACTAACAGGGAGT | -0.885
35 | TTGTACTTGTCCAAAAACCAAG | -1.35
36 | TATTATCTCTTACATCATCTTC | -0.354
37 | TTAACGTATACTGTTGCACTTT | -0.309
38 | TTGCTGCATATATCGATCTGGG | -0.846
39 | ATAACTGTAACAGACACGGTTG | -0.196
40 | TTGACCACGGTGACTAACCCGT | -0.441
